{"source": "PubChem BioAssay (EPA / NIEHS)", "note": "The source made the active and inactive calls. Rule for the calls: active = hit-call score of the fitted dose curve at least 0.9, where 1 is the maximum; inactive = score below 0.9."}
{"molecular_target": "Paired box protein Pax-6 (Homo sapiens) (UniProt P26367)", "sequence (P26367 whole entry, looked up)": "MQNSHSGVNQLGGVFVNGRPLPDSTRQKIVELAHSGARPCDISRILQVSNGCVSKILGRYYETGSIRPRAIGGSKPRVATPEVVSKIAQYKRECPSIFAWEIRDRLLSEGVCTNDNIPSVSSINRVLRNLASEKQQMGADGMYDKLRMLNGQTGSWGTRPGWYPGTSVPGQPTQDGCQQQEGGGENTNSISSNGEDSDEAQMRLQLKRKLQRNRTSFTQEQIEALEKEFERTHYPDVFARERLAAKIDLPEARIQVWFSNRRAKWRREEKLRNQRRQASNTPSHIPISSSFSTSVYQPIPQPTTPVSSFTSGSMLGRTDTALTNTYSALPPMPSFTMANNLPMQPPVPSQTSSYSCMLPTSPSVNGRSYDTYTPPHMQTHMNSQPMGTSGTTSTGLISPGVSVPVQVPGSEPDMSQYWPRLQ", "assay": "ATG_Pax6_CIS: Attagene CIS-FACTORIAL HepG2 Assay for human Paired Box 6 (PAX6) (AID 2282956)", "settings": "HepG2 CIS-FACTORIAL PAX6 reporter transcription, RNA readout; actives raise or lower the signal", "outline": "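DMSO-referenced bidirectional fits of reporter mRNA fluorescence; HepG2 with transient cis-promoter MRTUs, 24 h post-dose, RT-PCR plus capillary electrophoresis detection.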"}
{"smiles": "Cc1ccc(N)c(S(=O)(=O)O)c1", "outcome": "inactive"}
{"smiles": "CC1CC(O)CC(C)(C)C1", "note": "(stereo not drawn)", "outcome": "inactive"}
{"smiles": "O=C(O)CNc1ccccc1", "outcome": "inactive"}
{"smiles": "Cc1ncc[nH]1", "outcome": "inactive"}
{"smiles": "O=Cc1ccccc1S(=O)(=O)O", "outcome": "inactive"}
{"smiles": "CCOc1ccc(NC(=O)CC(C)O)cc1", "note": "(stereo not drawn)", "outcome": "inactive"}
{"smiles": "CC(C)(N=C=O)c1cccc(C(C)(C)N=C=O)c1", "outcome": "inactive"}
{"smiles": "CCCCC1(COC(=O)CCC(=O)O)C(=O)N(c2ccccc2)N(c2ccccc2)C1=O", "outcome": "inactive"}
{"smiles": "CC=Cc1ccc(OC)c(OC)c1", "outcome": "inactive"}
{"smiles": "COC(=O)c1cccnc1", "outcome": "inactive"}
{"smiles": "OCc1cccc(Oc2ccccc2)c1", "outcome": "inactive"}
{"smiles": "C=C[Si]1(C)O[Si](C)(C=C)O[Si](C)(C=C)O[Si](C)(C=C)O1", "note": "(stereo not drawn)", "outcome": "inactive"}
{"smiles": "CC(=O)C1(C)CC2=C(CCCC2(C)C)CC1C", "note": "(stereo not drawn)", "outcome": "inactive"}
{"smiles": "CC(C)=CCCC(C)CCOC=O", "note": "(stereo not drawn)", "outcome": "inactive"}
{"smiles": "CCCCCC(C=O)=Cc1ccccc1", "outcome": "inactive"}
{"smiles": "COC(C)(C)CC(C)=O", "outcome": "inactive"}
{"smiles": "CCc1ccc(O)cc1", "outcome": "inactive"}
{"smiles": "C=CCOC(=O)CCCCCC", "outcome": "inactive"}
{"smiles": "CCCN(CCC)S(=O)(=O)c1ccc(C(=O)O)cc1", "outcome": "inactive"}
{"smiles": "C[Si]1(C)O[Si](C)(C)O[Si](C)(C)O1", "outcome": "inactive"}
{"smiles": "CCCCCCOCCOCCO", "outcome": "inactive"}
{"smiles": "CCCCCCCC(=O)OCCCCCC", "outcome": "inactive"}
{"smiles": "Oc1ccc2cc(SSc3ccc4cc(O)ccc4c3)ccc2c1", "AC50": "27.1 µM (active)"}
{"smiles": "NCc1ccco1", "outcome": "inactive"}
{"smiles": "CCCCCCCCCCCCS(=O)(=O)Cl", "outcome": "inactive"}
{"smiles": "CCC(C)=O", "outcome": "inactive"}
{"smiles": "Cc1c(Cl)cccc1[N+](=O)[O-]", "outcome": "inactive"}
{"smiles": "COC(=O)C=C(C)CCC=C(C)C", "outcome": "inactive"}
{"smiles": "CCc1ccc(O)c(OC)c1", "outcome": "inactive"}
{"smiles": "CCCCCCCCc1ccc(S(=O)(=O)O)cc1", "AC50": "19.7 µM (active)"}
{"smiles": "CCCCC1CCC(O)CC1", "note": "(stereo not drawn)", "outcome": "inactive"}
{"smiles": "O=c1c(O)c(-c2ccc(O)cc2)oc2cc(O)cc(O)c12", "outcome": "inactive"}
{"smiles": "CCCCCCC(O)CCCCCCCCCCC(=O)O", "note": "(stereo not drawn)", "outcome": "inactive"}
{"smiles": "CCCCC(CC)COC(C)=O", "note": "(stereo not drawn)", "outcome": "inactive"}
{"smiles": "CCNCCO", "outcome": "inactive"}
{"smiles": "OC[C@H]1O[C@@H](Oc2ccc(O)cc2)[C@H](O)[C@@H](O)[C@@H]1O", "outcome": "inactive"}
{"smiles": "O=C1CCCC=CCCCCCCCCCC1", "outcome": "inactive"}
{"smiles": "CCOC(=O)C1OC1c1ccccc1", "note": "(stereo not drawn)", "outcome": "inactive"}
{"smiles": "C#CC(C)(O)CC(C)C", "note": "(stereo not drawn)", "outcome": "inactive"}
{"test_system": "not listed separately", "assay": "ATG_PXRE_CIS: Attagene CIS-FACTORIAL HepG2 Assay for human Pregnane X Receptor Element (PXRE) (AID 2282957)", "settings": "HepG2 Attagene CIS-FACTORIAL PXRE reporter, mRNA; actives raise or lower the signal", "outline": "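Bidirectional activity, baselined to DMSO, derived from reporter mRNA fluorescence (RT-PCR plus capillary electrophoresis) in HepG2 cells bearing cis-promoter reporter units, 24 h exposure.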"}
{"smiles": "Cc1ccc(N)c(S(=O)(=O)O)c1", "outcome": "inactive"}
{"smiles": "CC1CC(O)CC(C)(C)C1", "note": "(stereo not drawn)", "outcome": "inactive"}
{"smiles": "O=C(O)CNc1ccccc1", "AC50": "19.2 µM (active)"}
{"smiles": "Cc1ncc[nH]1", "outcome": "inactive"}
{"smiles": "O=Cc1ccccc1S(=O)(=O)O", "outcome": "inactive"}
{"smiles": "CCOc1ccc(NC(=O)CC(C)O)cc1", "note": "(stereo not drawn)", "outcome": "inactive"}
{"smiles": "CC(C)(N=C=O)c1cccc(C(C)(C)N=C=O)c1", "AC50": "13.1 µM (active)"}
{"smiles": "CCCCC1(COC(=O)CCC(=O)O)C(=O)N(c2ccccc2)N(c2ccccc2)C1=O", "AC50": "19.5 µM (active)"}
{"smiles": "CC=Cc1ccc(OC)c(OC)c1", "AC50": "19.5 µM (active)"}
{"smiles": "COC(=O)c1cccnc1", "outcome": "inactive"}
{"smiles": "OCc1cccc(Oc2ccccc2)c1", "AC50": "27.4 µM (active)"}
{"smiles": "C=C[Si]1(C)O[Si](C)(C=C)O[Si](C)(C=C)O[Si](C)(C=C)O1", "note": "(stereo not drawn)", "AC50": "2.51 µM (active)"}
{"smiles": "CC(=O)C1(C)CC2=C(CCCC2(C)C)CC1C", "note": "(stereo not drawn)", "AC50": "25.6 µM (active)"}
{"smiles": "CC(C)=CCCC(C)CCOC=O", "note": "(stereo not drawn)", "AC50": "100 µM (active)"}
{"smiles": "CCCCCC(C=O)=Cc1ccccc1", "AC50": "24.5 µM (active)"}
{"smiles": "COC(C)(C)CC(C)=O", "AC50": "34.4 µM (active)"}
{"smiles": "CCc1ccc(O)cc1", "AC50": "32.3 µM (active)"}
{"smiles": "C=CCOC(=O)CCCCCC", "outcome": "inactive"}
{"smiles": "CCCN(CCC)S(=O)(=O)c1ccc(C(=O)O)cc1", "AC50": "27.3 µM (active)"}
